Bioassay records (PubChem BioAssay)
DT40 TDP1 no CPT = qHTS for Inhibitors of human tyrosyl-DNA phosphodiesterase 1 (TDP1): qHTS in cells in absence of CPT. AID 686978, 2013. DT40 Tdp1-/- hTDP1 cells, no CPT, ATP luminescence, 48 h. actives 15% (n = 420,000). Potency, µM (doses to about 46.2 µM), without a hit: at the highest dose activity change, negative = growth inhibition, hits mostly inhibitors; also: potency is read from the fitted curve at half-maximal effect; nearly all actives have a fitted effect of over 55% in size
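A cellular qHTS used chicken DT40 cells lacking endogenous Tdp1 but carrying stably transfected human TDP1. Compounds were applied without camptothecin, and cell growth kinetics were judged by ATP-dependent luminescence after ≥48 hr.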
HT1080 IDH1KD tx = qHTS for induction of synthetic lethality in tumor cells producing 2HG: qHTS for the HT-1080-IDH1KD cell line | HT-1080 IDH1 knockdown viability, ATP luminescence, 48 h | Potency, µM (doses to about 46.1 µM), without a hit: at the highest dose activity, negative = toxicity, actives largely listed as cytotoxic | actives 2% (n = 360,000) | AID 686971, 2013;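 also: potency is read from the fitted curve at half-maximal effect; 0% = DMSO wells and -100% = cell-free medium wells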
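HT-1080-IDH1KD cells (IDH1 knocked down), 750/well in RPMI with 5% FBS, treated with compound 48 h at 37 degrees C. Viability by CellTiter-Glo luminescence, normalised to DMSO and no-cell wells; concentration-response curves classed.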
HT1080-NT tox = qHTS for induction of synthetic lethality in tumor cells producing 2HG: qHTS for the HT-1080-NT fibrosarcoma cell line. HT-1080-NT fibrosarcoma viability, CellTiter-Glo ATP luminescence, 48 h. Potency, µM (doses to about 46.1 µM), for inactives: at the top dose activity, negative = less viability, most hits filed as cytotoxic. actives 1.6% (n = 360,000). AID 686970, 2013;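 also: NT is the 2HG producing partner of a matched IDH1 knockdown line; potency is read from the fitted curve at half-maximal effect; 0% = DMSO-treated cells and -100% = media-only wells without cells; nearly all actives have a fitted effect of over 55% in size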
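Viability of the 2HG-overproducing fibrosarcoma line after 48 hours of compound exposure at 37 degrees C was determined by luminescence with CellTiter-Glo, and concentration-effect curves were then fitted and categorized.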
DT40 TDP1 CPT = qHTS for Inhibitors of human tyrosyl-DNA phosphodiesterase 1 (TDP1): qHTS in cells in presence of CPT. chicken DT40 Tdp1-/-;hTDP1 cells + 20 nM CPT, ATP luminescence, 48 h. Potency, µM (series often up to 46.2 µM), inactives show at the highest dose activity change, negative = growth inhibition, usual class: inhibitors. AID 686979, 2013. actives 12% (n = 420,000); also: potency is read from the fitted curve at half-maximal effect; nearly all actives have a fitted effect of over 55% in size
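Chicken DT40 Tdp1-/- cells stably complemented with human TDP1 were seeded at 400 cells/well in medium containing 20 nM camptothecin, exposed to pin-transferred compounds, and grown at 37 °C for at least 48 hr. Viability was read as ATP luminescence.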
IL-1B inflam inh = qHTS for Inhibitors of Inflammasome Signaling: IL-1-beta AlphaLISA Primary Screen | THP-1 LPS/ATP IL-1B secretion, AlphaLISA, 16 h; hits give low values | activity change, % at 57.5 µM | actives 4.7% (n = 360,000); in the data active = activity change below about -50%; inconclusive = mostly about -30% to -49%
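Secreted IL-1B measured by AlphaLISA bead assay after 16 h compound exposure of THP-1 cells; compounds (final up to 57.5 uM) added 1 h before LPS (250 ng/mL) and ATP (1.25 mM) stimulation; lower signal means less secretion.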
Active calls of the source: *; ? = inconclusive; / = no result given. Compounds with a hit are over-represented: about 19% of the library has one in this group of screens. Unless noted, calls follow the shape of the dose curve; as a rule, active = well fitted curve in the direction sought with a large enough effect; inconclusive = small, poorly fitted or top-dose-only effect, or another doubt; inactive = no such curve, though single readings can be large; an effect the other way counts as inactive or inconclusive. Unless noted, % is scaled to controls: 0 for no effect and ±100 for the full control effect.

SMILES	DT40 TDP1 no CPT	HT1080 IDH1KD tx	HT1080-NT tox	DT40 TDP1 CPT	IL-1B inflam inh
O=C(c1ccco1)N1CCN(Cc2c(Cl)cccc2Cl)CC1	9.2µM*	-13%	-2%	?	0
Cc1cccnc1NC(=O)c1ccc2c(c1)OCCO2	-9%	14%	11%	1%	-5
O=C(NCc1ccccc1Cl)c1cnc2sc(N3CCOCC3)nn2c1=O	-14%	/	/	-21%	/
COc1ccc(-c2nnc(SCC(=O)c3ccc(O)cc3O)o2)cc1	-26%	10%	19%	-3%	33
Nc1cc2ccncc2c2ccccc12	10µM*	0%	-7%	?	?
Cc1ccc(CCNC(=O)CN(c2ccc(C)cc2)S(=O)(=O)c2c(C)noc2C)cc1	16µM*	9%	4%	?	-5
COc1cc(/C=C/C(=O)OC(C)C(=O)Nc2ccc(Cl)cn2)ccc1OC(F)F (stereo not given)	0%	9%	-1%	7%	-52*
CN(CC(=O)Nc1ccc(Cl)c(C(F)(F)F)c1)C(=O)c1ccc(OCC2CCCO2)cc1 (stereo not given)	16µM*	?	-15%	18µM*	-22
O=C1Nc2ccccc2Oc2cc([N+](=O)[O-])cc(Oc3ccccc3)c21	?	-12%	-1%	?	8
C[C@@H]1O[C@@H](OC[C@@H]2O[C@H](Oc3c(-c4ccc(O)cc4)oc4cc(O)cc(O)c4c3=O)[C@@H](O)[C@H](O)[C@H]2O)[C@H](O)[C@H](O)[C@H]1O	8%	8%	11%	-2%	43
COc1ccc(-c2c(C#N)c(N)nc(Sc3ccc(Cl)cc3)c2C#N)cc1	-30%	-3%	-6%	-12%	/
COCCCNC(=O)c1oc2c(c1C)-c1nn(Cc3cccc(Cl)c3)cc1CC2	18µM*	/	/	21µM*	/
CN(Cc1ccco1)c1nc(-c2ccccc2Cl)nc2ccccc12	-17%	/	/	-14%	/
CCOC(=O)c1c(CN2CCN(c3ccccc3)CC2)oc2cc(Br)c(O)cc12	?	-8%	?	?	13
CC1CCN(S(=O)(=O)c2ccc(C(=O)OC(C)C(=O)NC3CCCCC3C)cc2)CC1 (stereo not given)	?	3%	10%	0%	-1
COc1cc(CNCc2ccccn2)ccc1OCc1ccccc1Cl	?	-23%	-20%	?	-18
COc1cccc(/C=N/NC(=O)c2nnn(-c3nonc3N)c2C(C)C)c1	-16%	-2%	-1%	?	-18
Cc1ccc(C(=O)Nc2cccnc2N2CCN(C)CC2)cc1	15%	7%	12%	-1%	-8
COc1ccc2c(-c3cc4ccc(OCc5ccc(F)cc5)cc4oc3=O)cc(=O)oc2c1	12µM*	5%	18%	7.3µM*	-9
CCOc1ccc(C(=O)C(C)OC(=O)Cn2c(C)csc2=O)cc1 (stereo not given)	?	8%	1%	-3%	-11
CCN(CC)CC(=O)c1c(C)n(C)c2ccc(OC)cc12	3%	/	/	5%	/
CC(=O)O[C@H]1CC(=O)OC(C)(C)C2CC(=O)[C@]3(C)C(CC[C@@](C)([C@@H](O[C@@H]4O[C@H](CO)[C@@H](O)[C@H](O)[C@H]4O)c4ccoc4)[C@@]34O[C@@H]4C(=O)O)[C@]21C (stereo not given in full)	-4%	0%	-3%	8%	-21
Cn1c(Sc2ccc(Br)cc2)c(C=O)c2ccccc21	13µM*	26µM*	?	?	-81*
COc1cc(C(=O)Nc2cccc3ncccc23)cc(OC)c1OC	0%	7%	2%	-8%	18
CC(C)(C)c1ccc(COc2ccsc2C(=O)O)cc1	0%	13%	24%	1%	23
SMILES	DT40 TDP1 no CPT	HT1080 IDH1KD tx	HT1080-NT tox	DT40 TDP1 CPT	IL-1B inflam inh
O=C(Nc1ccn(CCCN2CCN(Cc3cccc4ccccc34)CC2)c(=O)n1)OCc1ccccc1	18µM*	-21%	?	16µM*	?
COc1ccc(CCNC(=O)CSc2nn(-c3ccccc3)c(=S)s2)cc1OC	?	-1%	1%	?	-14
COC(=O)c1ccccc1NC(=O)CSc1n[nH]c(-c2ccco2)n1	0%	-1%	-17%	-1%	3
COc1ccc(Br)cc1C(=O)Nc1cccc(NC(=O)c2ccco2)c1	18µM*	-10%	-18%	?	-21
O=C(NCc1ccc(F)cc1)C1CCN(c2cnccn2)CC1	?	-13%	-9%	18µM*	21
COc1ccc(NS(=O)(=O)c2cccc(C(=O)NN=C(C)c3ccco3)c2)cc1	?	-11%	-7%	-7%	16
CN(C(=O)c1nn(C)c2c1CSc1ccccc1-2)c1ccccc1Cl	?	-5%	-2%	?	?
CCOC(=O)c1c(C)[nH]c(C)c1C(=O)CSc1nnc(-c2ccc(OC(F)F)cc2)o1	12µM*	?	?	?	18
CCOC(=O)C1CCCN(C(=O)c2ccc3c(c2)N(Cc2ccccc2F)C(=O)c2ccccc2S3=O)C1 (stereo not given)	16µM*	/	/	?	/
COc1ccccc1CN1C[C@@H]2C[C@@H](c3cccc(O)c3)N3CCC[C@@]23C1=O	-25%	-3%	-13%	8%	8
Cc1ccc(S(=O)(=O)/N=C2\C=C(Nc3ccc(O)cc3)C(=O)c3ccccc32)cc1	2.9µM*	23µM*	18µM*	2.1µM*	-97*
CC1CCc2c(sc(NC(=O)CSc3ncn[nH]3)c2C#N)C1 (stereo not given)	23µM*	?	-26%	?	-6
Cc1ccc(-c2noc(CN(C3CCCCC3)S(=O)(=O)c3ccc(C)cc3)n2)cc1	10µM*	/	/	13µM*	/
CCN(CC)c1ccc(S(=O)(=O)N2CCOCC2)cc1NC(=O)CN1CCN(Cc2ccccc2)CC1	15µM*	-1%	-7%	16µM*	0
CC1=C(C(=O)N2CCOCC2)CC(CC(=O)NC2CCCC2)C(=O)N1Cc1ccccc1 (stereo not given)	-11%	8%	3%	6%	19
